Rows were chosen to be rich in hits. Some 1.6% of all compounds tested hit in one or more screens of this group.
NPR2 activator = GC-B (human) receptor activation; hit rate 0.11% among 370,000; HEK293-GC-B cells, CNP EC30, cGMP TR-FRET; 0% at EC30 CNP, 100% saturating CNP; activation, % at 10 µM; AID 1920062; P20594;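 active = activation at 10 µM reaching about 35% in either raw or pattern-adjusted values, limit read from the data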
Rce1 inhib = yeast Ras-converting enzyme inhibition; yeast membranes, quenched prenylated peptide cleavage fluorescence; hit rate 0.27% among 290,000; calls only; Q03530;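 active = fall in fluorescence gain of 50% or more versus controls, with final raw signal at or below 3038400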;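 note: plate controls were neutral control wells for no effect and wells lacking membranes for full effect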
V-ATPase pHluor = regulators of yeast V-ATPase proton transport. S. cerevisiae, pHLuorin cytosolic pH fluorescence. hit rate 0.37% among 350,000. AID 504577. response, % at 10 µM; in the data active = response mostly above about 7.3%, no sharp cut-off; inactive = mostly below about 5.4%; note: actives read high
NPR1 activator = GC-A (human) enzyme activation. AID 1671463. HEK293 GC-A cells, cGMP TR-FRET, EC30 ANP; 0% at EC30 ANP, 100% saturating ANP. P16066. hit rate 0.14% among 370,000. activation, % at 10 µM; in the data active = activation above about 40%
Target sequence (P16066 whole entry, looked up): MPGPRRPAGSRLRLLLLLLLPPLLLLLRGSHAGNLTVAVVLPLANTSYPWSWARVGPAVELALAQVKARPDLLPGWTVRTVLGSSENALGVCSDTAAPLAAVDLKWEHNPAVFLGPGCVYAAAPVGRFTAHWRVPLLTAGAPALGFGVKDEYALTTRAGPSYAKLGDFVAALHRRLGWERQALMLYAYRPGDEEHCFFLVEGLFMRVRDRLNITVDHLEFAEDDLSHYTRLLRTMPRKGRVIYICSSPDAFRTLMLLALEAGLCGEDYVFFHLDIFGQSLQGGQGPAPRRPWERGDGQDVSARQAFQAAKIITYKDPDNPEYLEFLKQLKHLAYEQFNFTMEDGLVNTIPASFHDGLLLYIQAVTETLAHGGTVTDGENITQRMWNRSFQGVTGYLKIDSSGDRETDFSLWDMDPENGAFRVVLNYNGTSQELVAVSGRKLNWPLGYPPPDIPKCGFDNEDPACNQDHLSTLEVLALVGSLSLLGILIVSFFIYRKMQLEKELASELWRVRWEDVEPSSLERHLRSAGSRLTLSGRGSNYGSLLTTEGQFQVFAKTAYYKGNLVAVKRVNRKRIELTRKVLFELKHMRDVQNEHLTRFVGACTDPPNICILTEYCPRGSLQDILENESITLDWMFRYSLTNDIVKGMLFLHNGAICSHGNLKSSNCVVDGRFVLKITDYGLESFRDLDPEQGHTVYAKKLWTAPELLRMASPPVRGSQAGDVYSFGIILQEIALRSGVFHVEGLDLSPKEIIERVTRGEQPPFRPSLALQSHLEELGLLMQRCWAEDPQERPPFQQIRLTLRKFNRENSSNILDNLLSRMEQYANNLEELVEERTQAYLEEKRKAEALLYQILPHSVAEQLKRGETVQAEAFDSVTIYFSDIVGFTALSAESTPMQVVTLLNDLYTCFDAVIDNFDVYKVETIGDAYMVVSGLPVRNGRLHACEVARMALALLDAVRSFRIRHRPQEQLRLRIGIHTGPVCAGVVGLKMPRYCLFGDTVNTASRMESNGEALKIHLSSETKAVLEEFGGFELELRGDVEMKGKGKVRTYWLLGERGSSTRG
NSD2 HMT inh = inhibitors of human histone methyltransferase NSD2; O96028; NSD2 peptide methylation, AlphaScreen, 120 min; inhibition, % at 12.5 µM; hit rate 0.54% among 310,000; AID 743445; in the data active = inhibition above about 50%
Efflux pump inh = inhibitors of Candida antifungal efflux pumps expressed in yeast. inhibition, % at 10 µM. S. cerevisiae Candida pump triplex, Nile Red efflux. hit rate 0.44% among 330,000;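 active = plate passing quality check with inhibition over a set limit, or well fluorescence over plate mean plus 4 SD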;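 note: Nile Red retained in pooled yeast measured as flow cytometry median fluorescence; 0% = buffer negative control and 100% = Enniatin B positive control; higher means more Nile Red kept so more efflux inhibition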
Cmpd fluor yeast = compound fluorescence in yeast efflux pump counter-screen | hit rate 4% among 1,700 | shares compounds with Efflux pump inh | AID 588517 | fluorescence ratio to DMSO, % at 10 µM | S. cerevisiae AD/pABC3, flow cytometry;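 active = fluorescence ratio to DMSO above its plate's cutoff, the plate mean ratio plus 5 SD, cut at about 210% in these data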;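 note: unstained yeast with no Nile Red so the signal is compound autofluorescence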
CaMdr1 efflux inh = Candida Mdr1 efflux pump inhibition. inhibition, % at 10 µM. shares compounds with Efflux pump inh. hit rate 1% among 1,700. S. cerevisiae AD/CaMDR1, Nile Red efflux, flow cytometry; in the data active = inhibition above about 26%;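 note: 0% = DMSO vehicle and 100% = reference inhibitor; higher means more Nile Red retained so more efflux inhibition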
Cdr2 pump inh = Candida Cdr2 efflux pump inhibition; Nile Red retention ratio vs DMSO, % at 10 µM; shares compounds with Efflux pump inh; hit rate 4% among 1,700; S. cerevisiae AD/CaCDR2, Nile Red retention, flow cytometry; in the data active = Nile Red retention ratio vs DMSO above about 190%;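 note: higher ratio means more blocking of Cdr2 efflux of the dye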
Cdr1 pump inh = blocks the Candida albicans Cdr1 efflux pump in yeast | shares compounds with Efflux pump inh | S. cerevisiae AD/CaCDR1, Nile Red efflux, flow cytometry | inhibition, % at 10 µM | hit rate 1% among 1,700 | AID 588522;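 active = inhibition above the screen-wide mean plus twice its standard deviation, cut at about 32% in these data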
The depositor's hits bear a star; i = inactive; . = no result given.

SMILES	NPR2 activator	Rce1 inhib	V-ATPase pHluor	NPR1 activator	NSD2 HMT inh	Efflux pump inh	Cmpd fluor yeast	CaMdr1 efflux inh	Cdr2 pump inh	Cdr1 pump inh
Cc1ccc(-n2sc3ccccc3c2=O)cc1S(=O)(=O)N1CCCCC1	4	i	-3	1	.	2.4*	.	.	.	.
Cc1ccccc1S(=O)(=O)Nc1ncnc2scc(-c3ccccc3)c12	2	i	-1	1	0	11*	98	0	94	0
CCOC(=O)[C@]12CCCC=C1N(Cc1ccc(OC)cc1)C(=O)[C@@H]2CC(=O)NCCC(C)C	4	.	.	-1	.	.	.	.	.	.
CCC(C)[C@H](NC(=O)NCc1ccccn1)C(=O)OC (stereo not given in full)	3	i	-6	3	-2	0	.	.	.	.
O=C(CNC(=O)C1COc2ccccc2O1)N/N=C/c1ccc(O)cc1O (stereo not given)	-1	i	1	-4	-7	0	.	.	.	.
O=C1c2cccc3c([N+](=O)[O-])ccc(c23)C(=O)N1c1ccc(Cl)cn1	0	i	-33	22	3	2.1*	265*	1	177	0
Cn1cc(Br)c(C(=O)NNC(=O)c2ccc(Cl)cc2)n1	-4	i	1	2	-1	8.9*	91	0	95	0
O=C(c1ccncc1)N1CC[C@H]2[C@H](CCCN2Cc2cc(F)cc(F)c2)C1	2	.	.	2	.	.	.	.	.	.
COC(=O)C1CN(Cc2cn(Cc3ccc(F)cc3)nn2)CCS(=O)(=O)N1Cc1ccc(F)cc1 (stereo not given)	-3	.	.	-1	.	.	.	.	.	.
CN(CCC#N)C(=O)COC(=O)c1ccc2c(c1)C(=O)N(C1CCCCC1)C2=O	-3	i	0	3	-3	6.2*	106	0	106	0
CCOC(=O)CSc1nnc(-c2cc(OC)c(OC)c(OC)c2)o1	-3	i	-1	1	0	0	.	.	.	.
CC(=O)Nc1ccc(S(=O)(=O)N2CCN(c3nc4ccccc4n3CC(C)C)CC2)cc1	-8	i	-1	1	1	1.0*	100	0	114	0
COCCCNC(=O)C[C@H]1C[C@@]2(C(=O)OC)C(=C[C@H](C(C)(C)C)O[C@@H]2C)N(Cc2cccc3ccccc23)C1=O	-9	.	.	-6	.	.	.	.	.	.
Cc1ccc(C(=O)O)cc1-c1ccc(C=C2C(=O)c3ccccc3C2=O)o1	-6	i	11	-2	55*	0	.	.	.	.
COc1ccc(OC)c(S(=O)(=O)Nc2ccc(O)c(Sc3ncn[nH]3)c2)c1	-2	i	-3	-3	1	0	96	0	93	0
O=C(Cc1ccc(Cl)c(Cl)c1)Nc1ccc(S(=O)(=O)Nc2ccon2)cc1	1	.	.	2	.	.	.	.	.	.
COc1ccc(C2C(C(=O)Nc3cc(OC)ccc3OC)CCC(=O)N2c2ccc(OC)cc2)cc1 (stereo not given)	0	.	.	-3	1	.	.	.	.	.
C=CCn1cc(-c2ccc(Cl)cc2)cc(C#N)c1=O	2	i	0	1	-11	0	.	.	.	.
O=C(CCn1nnc(-c2cccs2)n1)NCc1cccs1	-3	.	.	1	-4	.	.	.	.	.
Cc1ccc(O)c(C(=O)c2cnc3c(c2)CN(CCC(C)C)C(=O)N3)c1	0	i	2	7	0	0.6*	107	0	104	0
O=C(Nc1cc(Cl)ccc1N1CCOCC1)c1cnccn1	-9	i	-4	-9	1	0	.	.	.	.
CCn1cc(C(=O)N2CCN(Cc3ccc(C)cc3)CC2)c(=O)c2ccc(C)nc21	-6	.	.	-3	-1	.	.	.	.	.
CC(Cl)C(=O)N1CCC(C(=O)NCC2COc3ccccc3O2)CC1 (stereo not given)	-7	.	.	5	-7	.	.	.	.	.
O=C(/C=C/c1cccs1)N1CCC2(CC1)Oc1ccc(F)cc1C(=O)C21CC(c2ccccc2)=NO1 (stereo not given)	3	i	0	-1	.	0.6*	108	0	95	0
COc1ccc(CCCc2nnc(SCC(=O)Nc3cc(C)c(C)cc3Br)o2)cc1	-4	i	1	-3	-1	0.8*	103	-1	108	0
SMILES	NPR2 activator	Rce1 inhib	V-ATPase pHluor	NPR1 activator	NSD2 HMT inh	Efflux pump inh	Cmpd fluor yeast	CaMdr1 efflux inh	Cdr2 pump inh	Cdr1 pump inh
COc1cc(N)c(Cc2nccc3cc(OC)c(OC)cc23)cc1OC	6	i	-1	4	6	0	.	.	.	.
O=C(c1ccc(Cl)cc1)[C@@H]1[C@@H]2C(=O)N(c3ccc(Cl)cc3)C(=O)[C@@H]2C2c3ccccc3C=NN21 (stereo not given in full)	-5	i	-7	-1	3	0.6*	113	0	89	0
O=c1c2ccccc2sn1-c1ccccc1	16	i	6	15	7	0	.	.	.	.
Cc1[nH]ccc(=O)c1OCc1ccccc1	5	i	-2	2	.	0	.	.	.	.
CCN(CC)c1ccc(/C=c2\sc3nnc(-c4ccccc4Cl)n3c2=O)cc1	0	i	2	11	1	0.7*	271*	1	175	1
N#CCCn1cc(/C=C(\C#N)c2nc3ccccc3s2)c(-c2ccc(F)cc2)n1	62*	i	0	-1	.	1	82	0	100	0
O=C(Oc1c(-c2ccccc2)c(=O)n2c3c(cccc13)CC2)c1ccc(Cl)cc1	-4	i	-3	-2	-7	0	97	0	97	0
O=C(O)c1cc(-c2cccnc2)nc2ccc(Br)cc12	8	i	6	37	-2	0	.	.	.	.
CC1CCN(Cc2c(C(=O)N/N=C/c3ccc(OC(C)C)cc3)nnn2-c2nonc2N)CC1	-1	i	-4	2	13	0.4*	111	0	108	0
Cc1cccc(NS(=O)(=O)c2ccc(C3CCCCC3)cc2)n1	0	i	1	3	30	8.2*	99	0	103	0
Cc1cc(C(=O)NC2CC(C)(C)Cc3c2cnn3-c2ccccc2)n(C)n1 (stereo not given)	1	i	1	-1	0	0	.	.	.	.
COc1cc(/C=N/N2CCN(c3ccc(Cl)cc3)CC2)cc(OC)c1OC(C)=O	-1	i	3	-6	-3	1.2*	89	0	108	0
COc1ccc(NC(=O)COC(=O)c2ccc3ccccc3n2)cc1	-3	.	1	-5	0	0	.	.	.	.

Bioassay records (PubChem BioAssay)
